FBPA coupling cs = qHTS Assay for Inhibitors of Fructose-1,6-bisphosphate Aldolase from Giardia Lamblia: Coupling assay counterscreen; coupling enzyme system counterscreen, AmpLite Red fluorescence; activity change, negative = inhibition, % at 58.2 µM, hits read low; hit rate 0.67% among 290,000; AID 2472, 2010; in the data active means activity change below about -30%
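Counterscreen of the coupled detection system alone, without aldolase: glyceraldehyde-3-phosphate coupling enzymes plus AmpLite Red readout. Compounds at 57.5 uM final, 10 min RT preincubation, 20 min RT reaction, fluorescence 525/598 nm.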
GALK inh = qHTS Assay for Inhibitors of Human Galactokinase (GALK); Purified GALK, Kinase-Glo residual ATP luminescence; Potency, µM (doses to about 57.5 µM), usual class: inhibitors; hit rate 0.007% among 270,000
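5 nM enzyme, 35 uM ATP, 100 uM galactose, 20 mM HEPES pH8.0, 5 mM MgCl2; 1 h RT; residual ATP by Kinase-Glo Plus luminescence, qHTS format.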
RORg inh = qHTS for inhibitors of ROR gamma transcriptional activity; Potency, µM (titrated, usually from 53.6 µM), hits mostly inhibitors; hit rate 5.4% among 310,000; AID 2551, 2010; Drosophila S2 Gal4-RORgamma UAS-luciferase reporter, 20 h; Nuclear receptor ROR-gamma (Mus musculus), P51450; further: nearly all actives have a fitted effect of over 60% in size
Target sequence (P51450 whole entry, looked up, the tested form may be a part): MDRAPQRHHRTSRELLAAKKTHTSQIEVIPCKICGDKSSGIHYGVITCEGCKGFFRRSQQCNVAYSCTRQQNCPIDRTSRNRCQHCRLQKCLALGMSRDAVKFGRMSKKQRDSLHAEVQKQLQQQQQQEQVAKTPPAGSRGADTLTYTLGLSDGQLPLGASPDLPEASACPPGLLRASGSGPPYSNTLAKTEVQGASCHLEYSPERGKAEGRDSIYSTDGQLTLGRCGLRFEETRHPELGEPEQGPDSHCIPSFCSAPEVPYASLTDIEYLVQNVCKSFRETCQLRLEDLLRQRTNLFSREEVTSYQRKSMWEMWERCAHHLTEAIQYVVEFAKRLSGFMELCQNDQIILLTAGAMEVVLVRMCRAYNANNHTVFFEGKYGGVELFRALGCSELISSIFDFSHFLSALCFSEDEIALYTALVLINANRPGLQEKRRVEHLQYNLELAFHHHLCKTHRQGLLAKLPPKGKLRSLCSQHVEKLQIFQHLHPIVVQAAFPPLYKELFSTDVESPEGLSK
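Stably transfected Drosophila Schneider cells are the test system, with ROR gamma fused to Gal4 and luciferase under UAS control; luminescence is read after 20 hr of 700 uM copper sulfate induction at ambient temperature.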
TrxR1 substrate = qHTS Assay for Substrates of Mammalian Selenoprotein Thioredoxin Reductase 1 (TrxR1): qHTS; hit rate 0.01% among 390,000; Thioredoxin reductase 1, cytoplasmic (Rattus norvegicus), O89049; Potency, µM (series often up to 114 µM); purified TrxR1 substrate turnover, NADPH consumption readout; AID 588456, 2011; further: nearly all actives have a fitted effect of over 50% in size
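Rat TrxR1, dispensed at 90 nM, was prereduced with 400 uM NADPH (final) for 5 min at ~22 deg C, then incubated with compound 15 min before 400 uM selenite. A first-read NADPH fluorescence drop versus no-compound background flagged substrates.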
rTrxR1 inhibitor = qHTS Assay for Inhibitors of Mammalian Selenoprotein Thioredoxin Reductase 1 (TrxR1): qHTS. Thioredoxin reductase 1, cytoplasmic (Rattus norvegicus), O89049. recombinant rTrxR1, NADPH fluorescence consumption, selenite substrate. Potency, µM (top dose mostly 114 µM), most hits filed as inhibitors. hit rate 1% among 390,000. AID 588453, 2011; further: nearly all actives have a fitted effect of over 65% in size
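Rat TrxR1 (90 nM in the dispensed reagent) was pre-reduced with 400 uM NADPH for 5 min at room temperature, then incubated with compound for 15 min. After 400 uM selenite was added, NADPH fluorescence (Ex 340/Em 450 nm) was followed for 8 min.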
Gal4-VP16 FLuc = VP16 counterscreen qHTS for inhibitors of ROR gamma transcriptional activity; Drosophila S2 Gal4-VP16 UAS-luciferase, luminescence, 20 h; Potency, µM (titrated, usually from 53.6 µM), most hits filed as inhibitors; hit rate 3.5% among 310,000;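 further: Gal4-VP16 expression switched on by copper sulfate through the metallothionein promoter; nearly all actives have a fitted effect of over 50% in size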
Numbers stand for hits; - = inactive; ? = inconclusive; . = no result shown; [ ] = remark or other dose. The list is not random: actives were taken first. Their share in the collection is about 5.9%. Unless noted, the call rests on the fitted dose curve; in most records, active means well fitted curve in the direction sought with a large enough effect; inconclusive means small, poorly fitted or top-dose-only effect, or another doubt; inactive means no such curve, though single readings can be large; an effect the other way counts as inactive or inconclusive.

SMILES	FBPA coupling cs	GALK inh	RORg inh	TrxR1 substrate	rTrxR1 inhibitor	Gal4-VP16 FLuc
c1ccc2sc(SSc3nc4ccccc4s3)nc2c1	.	.	13µM	.	.	?
CCN(CC)Cc1cc2[nH]c3c4ccc(Cl)cc4ncc3c2cc1OC	-	-	?	-	-	?
CCOC(=O)c1cnc2nc(N3CCOCC3)nn2c1N	-	-	-	-	-	-
Fc1cccc2sc(Nc3nc4ccccc4s3)nc12	-	-	4.5µM	-	-	7.1µM
CCOC(=O)c1c(C)n(C)c2cc(-c3ccc(F)cc3)c(O)cc12	-	-	-	-	-[0.0914 µM]	-
CN1CCN(c2nc3c(c(=O)n(C)c(=O)n3C)n2Cc2ccc(Cl)cc2)CC1	-	-	-	-	-	-
Clc1ccc(-c2nnc(-c3ccc(Br)cc3)c(N3CCSCC3)n2)cc1	-	-	-	-	-	-
Cc1ccc(-c2nc(S(=O)(=O)c3ccc(C)cc3)c(N(C)C)o2)cc1	-	-	-	-	25µM	-
CCC(C)(C)NC(=O)c1ccc(Sc2nncn2C)c([N+](=O)[O-])c1	-	-	-	-	-	-
CCc1ccccc1NC(=O)c1ccc2c(c1)c(C)c(C)n2Cc1ccccc1	.	.	.	-	-	.
S=C(Nc1ccccc1Cl)NC1CC2CCCC(C1)N2C1CC1 (stereo not given)	-	-	11µM	-	-	-
COc1ccc(Oc2cn[nH]c2-c2ccc(O)cc2O)cc1	-	-	?	-	-	-
Cc1cccc2cc(-c3nc4ccc(C(=O)O)cc4[nH]3)c(=O)oc12	-	.	2.82µM	-	-	5.01µM
Cn1c(-c2ccccc2)cc2c3no[n+]([O-])c3ccc21	-	-	6.3µM	-	-	?
Cc1nn(C)c(C(=O)NNC(=S)NCC(C)C)c1Cl	-	.	3.16µM	-	-	-
CCOC(=O)c1c(C)[nH]c(N=Nc2ccccc2C)c1C	-	-	3.98µM	-	-	?
CC(=O)Nc1nnc(-c2c(-c3c(Cl)cccc3Cl)noc2C)o1	-	-	10µM	-[11.4 µM]	-[11.4 µM]	?
CCN(C(=O)c1ccc2c(=O)n3c(nc2c1)CCCCC3)c1ccc(F)cc1	-	-	-	-	-	-
CCOC(=O)C1=C(COC(=O)/C=C/c2cc(OC)c(OC)c(OC)c2)NC(=O)NC1C (stereo not given)	.	-	?	-	-	?
Cc1nn(CCC(=O)Nc2cc(F)ccc2F)c(=O)c2nn(-c3ccccc3)c(C)c12	.	.	.	-	-	.
CCN1CCN(C(=O)c2ccc3c(c2)N(Cc2ccc(F)cc2)C(=O)c2ccccc2S3=O)CC1 (stereo not given)	-	-	-	-	-	-
Cc1cc(C)c2[nH]c(=O)c(C(c3nnnn3CC3CCCO3)N3CCC(C)CC3)cc2c1 (stereo not given)	-	-	-	-	20µM	-
Cc1ccc(NC(=S)NNC(=S)Nc2ccc(C)cc2)cc1	.	.	.	-	-	.
Cc1ccc(CN2CCC(CNC(=O)c3cc4ccc5cccnc5c4[nH]3)CC2)cc1	.	.	.	-	-	.
CCCCN(C)S(=O)(=O)c1ccc(C(=O)Nc2nnc(-c3ccco3)o2)cc1	-	-	0.4µM	-	-	0.71µM
SMILES	FBPA coupling cs	GALK inh	RORg inh	TrxR1 substrate	rTrxR1 inhibitor	Gal4-VP16 FLuc
Oc1ccc2ccccc2c1C=NCc1ccccc1	-32	-	?	-	-	?
O=C(Nc1cccc2ccccc12)c1ccc([N+](=O)[O-])o1	-	-	?	-	-[2.29 µM]	13µM
O=C1C(Cc2ccccc2)NC(=S)N1Cc1ccccc1 (stereo not given)	-	-	13µM	-	-	-
CC(=O)c1c(C)c(C)c2n1CCn1c(C)ccc1-2	-	-	-	-	25µM	-
COc1ccc(-c2oc3ccccc3c2C(=O)Oc2ccccc2)cc1	-	.	-	-	15.8µM	-
Cc1csc(N/N=C/c2ccccn2)n1	-	-	0.355µM	-	-	1.12µM

Bioassay records deposited in PubChem BioAssay by National Center for Advancing Translational Sciences (NCATS).
